Potency and affinity values are given separately. Activity calls are given as the source filed them.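 Rule for the calls: active = potentiation or inhibition of the KCNQ1 potassium channel at some dose, with a concentration-response curve obtained; inactive = no effect at any dose, or no curve obtained.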
The compounds below were run against Potassium voltage-gated channel subfamily KQT member 1 (Homo sapiens) (UniProt P51787) (assay: KCNQ1 channel current modulation by KCNQ2 openers, dose response, selectivity assay for KCNQ2 activator project, automated patch clamp, KCNQ1-CHO cells (AID 493044)). Conditions: automated patch clamp current (IonWorks); series mostly up to 30 µM.
Sequence of Potassium voltage-gated channel subfamily KQT member 1 (Homo sapiens) (P51787 whole entry, looked up): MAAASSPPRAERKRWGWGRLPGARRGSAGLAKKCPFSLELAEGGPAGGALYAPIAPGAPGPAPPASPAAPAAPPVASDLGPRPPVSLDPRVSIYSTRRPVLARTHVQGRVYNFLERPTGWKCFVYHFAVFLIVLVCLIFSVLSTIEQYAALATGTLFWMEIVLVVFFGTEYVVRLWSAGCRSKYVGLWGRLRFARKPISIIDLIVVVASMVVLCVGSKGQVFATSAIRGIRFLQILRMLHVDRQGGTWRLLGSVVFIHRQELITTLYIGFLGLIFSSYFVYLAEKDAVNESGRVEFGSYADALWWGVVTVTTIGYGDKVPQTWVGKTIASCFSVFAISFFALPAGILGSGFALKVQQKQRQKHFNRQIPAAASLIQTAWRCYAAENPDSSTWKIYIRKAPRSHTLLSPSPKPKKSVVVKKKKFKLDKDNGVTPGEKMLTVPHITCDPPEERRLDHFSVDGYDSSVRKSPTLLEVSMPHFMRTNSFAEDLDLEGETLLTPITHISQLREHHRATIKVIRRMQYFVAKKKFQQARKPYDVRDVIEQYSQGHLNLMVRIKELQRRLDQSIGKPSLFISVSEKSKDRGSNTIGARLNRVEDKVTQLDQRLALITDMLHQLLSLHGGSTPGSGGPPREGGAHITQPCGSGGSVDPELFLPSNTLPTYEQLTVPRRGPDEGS

outcome, inactive:
Cc1cc(C)c(NC(=O)C2CC3CCC2C3)c(C)c1 (centres undefined)
Cc1cccc(C)c1NC(=O)C1CC2CCC1C2 (centres undefined)
CCCCC(=O)Nc1c(C)cc(C)cc1Cl
Cc1cc(C)c(NC(=O)CC(C)(C)C)c(Cl)c1
